Measurements: PubChem BioAssay (Tox21)
Records with an inconclusive call do not appear. A number with no mark means an inactive call. Activity calls are given as the source filed them. Calls follow the shape of the full dose curve.

What follows are molecules tested against Acetylcholinesterase (Homo sapiens) (UniProt P22303) (assay: Acetylcholinesterase (AChE) small molecule antagonists: fluorescence cell-based qHTS assay (AID 1347398; also: nearly all actives have a fitted effect of over 50% in size)). Conditions: SH-SY5Y cells; Potency: AChE activity; outcome: AChE activity; series mostly up to 115 µM; activity change, negative = inhibition: at the top concentration.
Sequence of Acetylcholinesterase (Homo sapiens) (P22303 whole entry, looked up): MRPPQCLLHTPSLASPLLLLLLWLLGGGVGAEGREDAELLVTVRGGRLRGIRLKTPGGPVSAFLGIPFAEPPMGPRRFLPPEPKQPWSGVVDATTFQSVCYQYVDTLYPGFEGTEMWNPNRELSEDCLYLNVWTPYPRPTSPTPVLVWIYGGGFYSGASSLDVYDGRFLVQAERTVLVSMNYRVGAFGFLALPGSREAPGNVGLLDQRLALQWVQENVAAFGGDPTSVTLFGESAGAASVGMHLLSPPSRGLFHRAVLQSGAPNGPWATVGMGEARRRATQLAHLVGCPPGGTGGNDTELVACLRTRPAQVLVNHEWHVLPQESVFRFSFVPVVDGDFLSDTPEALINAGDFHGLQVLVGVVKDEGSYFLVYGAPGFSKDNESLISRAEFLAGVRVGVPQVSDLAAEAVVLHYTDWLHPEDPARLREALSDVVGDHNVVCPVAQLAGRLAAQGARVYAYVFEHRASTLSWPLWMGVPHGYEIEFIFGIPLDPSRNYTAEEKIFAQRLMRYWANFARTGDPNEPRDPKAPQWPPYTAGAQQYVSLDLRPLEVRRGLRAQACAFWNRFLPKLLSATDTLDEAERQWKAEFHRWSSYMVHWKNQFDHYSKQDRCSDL
Excerpt: National Center for Advancing Translational Sciences [NCATS]
Division of Preclinical Innovation [DPI]
U.S. Environmental Protection Agency [EPA]
National Institutes of Environmental Health Sciences [NIEHS]
National Toxicology Program [NTP]
U.S. Food and Drug Administration [FDA]
Acetylcholinesterase (AChE) is the primary cholinesterase in the body that hydrolyzes a key neurotransmitter, acetylcholine. Inhibition of AChE activity can lead to neurotoxicity. Known inhibitors of AChE include organophosphorous pesticides (OP), chemical warfare agents, drugs, and various phytochemicals.
A homogenous cell-based assay using Amplitetrade mark Fluorimetric Acetylcholinesterase Assay Kit *Green Fluorescence* (AAT Bioquest, Sunnyvale, CA) was used to evaluate the chemicals in the Tox21 10K library that inhibit AChE activity. The assay uses Thiolite Green to quantify the thiocholine produced from the hydrolysis of acetylthiocholine by AChE from the SH-SY5Y cells. AChE can hydrolyze acetylthiocholine to create thiocholine. Thiolite Green is fluorescent when reacting with thiocholine. It has spectral properties similar to those of fluorescein. The fluorescence intensity of Thiolite Green is used to measure AChE activity. Its signal can be easily read by a fluorescence microplate reader at Ex/Em = 490/520 nm.
Tox21 Assay Protocol Summary:
For cell-based AChE assay, 2,000 SH-SY5Y cells in 4 uL/well were dispensed into black, clear-bottom 1536-well plates using a Multidrop Combi (Thermo Scientific) dispenser. The assay plates were incubated overnight at 37 C to allow cells to attach to the wells, followed by the transfer of 23 nL compound or DMSO (vehicle control) by a Pintool station (Wako Automation, CA). The plates were incubated for 30 min at 37 C and 5% CO2, followed by the addition of 4 uL of detection cocktail solution (ThioliteGreen, acetylthiocholine) into each well using Flying Reagent Dispenser (Beckman Coulter, CA) and then following 40 min incubation at room temperature. Fluorescent intensity (Ex/Em = 490/520 nm) was measured using an Envision plate reader (PerkinElmer, MA).
% is scaled to controls: 0 for no effect and ±100 for the full control effect; potency is read from the fitted curve at half-maximal effect.

Row | Structure (SMILES) | activity change, negative = inhibition | Potency
1 | CCC(Cl)CC(Cl)C(Cl)C(Cl)C(Cl)C(C)Cl (stereo not given) | 0.856% [at 23.8 µM] | 
2 | CC(C)(C)CC(C)(C)N | -0.43% | 
3 | CS(=O)(=O)c1ccc([C@@H](O)[C@@H](CF)NC(=O)C(Cl)Cl)cc1 | 5.09% [at 53.7 µM] | 
4 | CCCCCCCCCCCCCCC | 7.81% | 
5 | CCN(CC)c1ccc(N=Nc2ccccc2)cc1 | -10.4% | 
6 | CC1CC(O)CC(C)(C)C1 (stereo not given) | -0.386% | 
7 | c1ccc2cnccc2c1 | 1.19% | 
8 | CCOC(=O)CC(C(C)=O)C(C)=O | 0.738% | 
9 | CC(=O)CCc1ccccc1 |  | inactive
10 | NC(=O)c1cccc([N+](=O)[O-])c1 | 0.829% | 
11 | CCCCCCC/C=C/C=O | -7.42% | 
12 | CSCC[C@H](NC(=O)[C@H](Cc1c[nH]c2ccccc12)NC(=O)CCNC(=O)OC(C)(C)C)C(=O)N[C@@H](CC(=O)O)C(=O)N[C@@H](Cc1ccccc1)C(N)=O | 10.1% [at 53.7 µM] | 
13 | Sc1nc(S)nc(S)n1 | 6.97% [at 53.7 µM] | 
14 | CN1C(C(=O)Nc2ccccn2)=C(O)c2sccc2S1(=O)=O | 7.21% [at 53.7 µM] | 
15 | NS(=O)(=O)c1cc2c(cc1Cl)NC=NS2(=O)=O |  | inactive
16 | Cc1c(NC(=O)c2cccnc2)c(=O)n(-c2ccccc2)n1C | -4.57% [at 53.7 µM] | 
17 | O=C=NC1CCC(CC2CCC(N=C=O)CC2)CC1 (stereo not given) | -7.32% | 
18 | Cc1nnc(NS(=O)(=O)c2ccc(N)cc2)s1 |  | inactive
19 | O=C(NCCCN1CCOCC1)c1ccc(Cl)cc1 | 9.15% [at 53.7 µM] | 
20 | CCOC(=O)C(C)C(C)=O (stereo not given) | 6.65% | 

Row | Structure (SMILES) | activity change, negative = inhibition | Potency
21 | CCNc1nc(N)nc(Cl)n1 | 2.37% | 
22 | CC#N | 0.543% | 
23 | COC(Cc1ccccc1)OC | -0.407% | 
24 | CCCC1O[C@@H]2C[C@H]3[C@@H]4CCC5=CC(=O)C=C[C@]5(C)[C@H]4[C@@H](O)C[C@]3(C)[C@]2(C(=O)CO)O1 (stereo not given in full) |  | inactive
25 | O=C1CCCC1 |  | inactive
26 | CC12CCC(CC1=O)C2(C)C (stereo not given) | 4.33% | 
27 | CC(=O)c1nccs1 |  | inactive
28 | CC(C)NC(=O)c1ccccc1N | -1.3% | 
29 | O=C(O)CCCCCCCC(=O)O |  | inactive
30 | O=C(Nc1ccccc1SSc1ccccc1NC(=O)c1ccccc1)c1ccccc1 |  | inactive
31 | CCN(CC#N)c1cccc(C)c1 | -3.11% | 
32 | COc1cc(/C=C/C(=O)O[C@H]2CC[C@]34C[C@]35CC[C@]3(C)[C@@H]([C@H](C)CCC=C(C)C)CC[C@@]3(C)[C@@H]5CC[C@H]4C2(C)C)ccc1O | -4.34% [at 53.7 µM] | 
33 | CC(C)(c1ccc(O)cc1)c1ccc(O)cc1 | -5% | 
34 | Cc1ccc2oc(CN(Cc3ccccc3)C(=O)Nc3c(F)cc(F)cc3F)c(-c3ccc(Cl)cc3)c2c1 | -1.28% | 
35 | CCCCC[Si](OCC)(OCC)OCC | -5.65% | 
36 | Nc1ccc(N)c2ccccc12 | -0.449% | 
37 | CC(=O)NCCCCCC(=O)O | 3.57% [at 53.7 µM] | 
38 | CC1=CC(=O)c2ccccc2C1=O |  | inactive
39 | c1cc(CN2CCCCC2)cc(OCCCNc2nc3ccccc3s2)c1 |  | 13.8 µM (active)
40 | CCCCCCCCC(=O)O |  | inactive
